# ST2 IL33 inh: IL1RL1 inhibition; inhibition, % for hits at 17 µM; Q01638; AlphaLISA ST2-Fc/biotin-IL-33 interaction, 1 h; 78,000 tested, 2.3% active; in the data active = inhibition above about 30%
# Target sequence (Q01638 whole entry, looked up): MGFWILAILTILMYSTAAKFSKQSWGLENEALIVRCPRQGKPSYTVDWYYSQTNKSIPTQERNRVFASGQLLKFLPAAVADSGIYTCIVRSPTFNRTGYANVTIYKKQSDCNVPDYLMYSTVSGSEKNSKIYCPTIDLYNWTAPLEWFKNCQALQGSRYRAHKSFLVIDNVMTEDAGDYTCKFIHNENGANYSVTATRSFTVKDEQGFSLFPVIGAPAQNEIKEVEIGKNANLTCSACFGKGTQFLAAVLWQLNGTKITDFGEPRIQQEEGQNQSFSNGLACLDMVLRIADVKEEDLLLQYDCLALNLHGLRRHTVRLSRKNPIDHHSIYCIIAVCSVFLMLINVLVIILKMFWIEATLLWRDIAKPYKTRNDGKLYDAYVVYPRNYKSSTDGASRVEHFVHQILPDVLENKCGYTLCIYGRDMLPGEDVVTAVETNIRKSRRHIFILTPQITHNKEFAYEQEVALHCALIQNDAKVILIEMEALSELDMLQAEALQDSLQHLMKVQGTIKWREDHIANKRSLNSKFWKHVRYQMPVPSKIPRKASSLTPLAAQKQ
# An asterisk follows results filed as active; i = inactive; ! = not confirmed by another sample. The entries come from a sample that favours hits as a whole.
SMILES,ST2 IL33 inh
CC1(c2ccc(Cl)cc2)CC(C)(C)N(C(=O)CSC#N)c2ccccc21 (stereo not given),i
NC(=O)CSc1nc2c(sc3ccccc32)c(=O)n1Cc1cccnc1,i
COc1ccc(-c2nc(CN3CCN4C(=O)CNC(=O)C4C3)c(C)o2)c(F)c1 (stereo not given),i
COc1ccc(CCNC(=O)C2CC=CCC2C(=O)O)cc1OC (stereo not given),i
COc1cc(C)c(CN2CCN(c3ccc([N+](=O)[O-])cc3)CC2)cc1C,32%*
OCCCn1cnc(-c2ccccc2)c1-c1ccc(-c2cncnc2)cc1,i
O=C(C1CCCCC1)N1C[C@@H]2C[C@H](C1)c1ccc(-c3ccccc3CN3CCOCC3)c(=O)n1C2,i
COc1ccc2cc(C(=O)Nc3ccccc3)c(=Nc3cccc(F)c3)oc2c1,i
Cc1ccccc1C(=O)N1CCC(C(=O)NCc2cnn3ccccc23)CC1,i
CCCc1cc(NCCCCO)n2c(nc3ccccc32)c1C#N,i
CN(C)c1ccc(-c2nccn2CC2OCCc3ccccc32)cn1 (stereo not given),i
Cn1c2c(c(=O)n(C)c1=O)C(c1cccc(F)c1)C1=C(N2)c2ccccc2C1=O (stereo not given),i
CN1CCN(C(=O)CCC2CCCN(Cc3ccc(OC4CCCC4)cc3)C2)CC1 (stereo not given),i
CCOc1ccc(Sc2cc(C(=O)NC(C)C)c3ccccc3n2)cc1,i
COc1ccc(/C=C2/C(=O)N(c3ccc(Cl)c(Cl)c3)N=C2C)cc1OC,65%*
Cc1c(NS(=O)(=O)CCl)c(=O)n(-c2ccccc2)n1C,i
COc1cccc(C2C3=C(CCCC3=O)Nc3nc(SC)[nH]c(=O)c32)c1 (stereo not given),i
Cc1ccn2c(C(=O)Nc3cnc4n3CCCC4)nnc2n1,i
CCOc1ccc(C(=O)Nc2cccc(NC(=O)C(C)C)c2)cc1[N+](=O)[O-],i
Cc1cc(N(C)C)nc(Nc2ccc(NC(=O)c3ccccc3C(F)(F)F)cc2)n1,i
O=C(NCc1ccccc1)C(Cc1ccccc1)N1C(=O)c2ccccc2C1=O (stereo not given),i
COc1ccc(-c2ncc(Cl)cn2)c2ccc(C)nc12,i
Brc1ccc(-c2ncnn2-c2ccc(Br)nc2)cc1,i
Cc1cccc(C)c1N=C1C(=O)Nc2ccc(Br)cc21,i
O=C1C2CC=CCC2C(=O)N1c1cc(Cl)ccc1O (stereo not given),i
SMILES,ST2 IL33 inh
Cc1ccc(-n2c(SCC(=O)N3CCc4ccccc43)nc3c(c2=O)SCC3)cc1,97%*!
COc1ccc(CN2CCCN(CC(=O)Nc3cccc(C)c3)S2(=O)=O)cc1,i
CCCCOc1ccc(/C=c2\sc3nc(-c4cccs4)nn3c2=O)cc1OC,i
CCC(=O)N1CCc2cc(S(=O)(=O)NC(C(=O)NC3CCCCC3)C(C)C)ccc21 (stereo not given),i
CCOc1ccc(-n2cnnc2)cc1-n1cccc1,i
CCOC(=O)Oc1c(Cl)cc2oc(=O)sc2c1Br,32%*
Cn1c(=O)c2c(nc(NCCCO)n2Cc2cccc3ccccc23)n(C)c1=O,i
Cc1ccccc1Cn1cc(NC(=O)c2cc(-c3ccc4c(c3)OCO4)on2)cn1,i
O=C(Nc1ccc(Oc2cccnc2)cc1)C1CCCCN1Cc1ccsc1 (stereo not given),i
CN1CCC(N2CC[C@H](c3nnc(-c4ccncc4)o3)C2)CC1,i
CC(Sc1nc2c(c(=O)n1-c1ccc(F)cc1)SCC2)c1ccccc1 (stereo not given),i
COc1ccc(C)cc1NC(=O)CNC(=O)c1cn(-c2ccccc2OC)c(=O)c2ccccc12,i
COc1ccc(/C=C2\SC(=O)N(CC(=O)N3CCCCC3)C2=O)cc1OC,i
O=C1CSC(c2cccc(Cl)c2Cl)N1c1ccc(F)cc1 (stereo not given),i
O=C(Cc1ccccc1)Nc1c(-c2ccc(F)cc2)nc2ccccn12,i
CCN(CC)CCNc1c2c(c(C#N)c3nc4ccccc4n13)CCC2,i
COc1ccc(Nc2ccccc2C(=O)O)cc1,35%*
COc1cccc(N2CCN(c3cc(CCN)nc(C)n3)CC2(C)C)c1,i
CCSCCOC(=O)C1=C(C)Nc2ccccc2S1,43%*
Cc1cc(C)c([N+](=O)[O-])cc1NC(=O)c1cc2c(C)nn(-c3ccccc3)c2s1,i
CC1(C)CC(=O)C2=C(C1)Nc1cc(C(=O)c3ccccc3)ccc1NC2c1cccnc1 (stereo not given),33%*
O=C1NC(=O)N(c2ccccc2)C(=O)C1C(c1ccccc1)c1ccccc1 (stereo not given),i
NC(=O)c1ccccc1NC(=O)CCC(=O)O,i
CCOc1ccc(C2CC(=O)N3CN(c4ccccc4C)CSC3=C2C#N)cc1 (stereo not given),i
Nc1ccc2oc(-c3cc(F)c(F)cc3Cl)nc2c1,i
SMILES,ST2 IL33 inh
COc1cc(/C=C2\SC(c3ccc(C)cc3)=NC2=O)ccc1O,62%*
COc1ccc(NS(=O)(=O)c2ccc3c(c2)CCN3C(=O)C2CC2)cc1,i
O=[N+]([O-])c1cc(Cc2ccccc2)ccc1O,36%*
CCCCN(CC#CC(O)(c1ccccc1)c1ccccc1)CCO,i
Oc1oc(-c2ccc(Br)cc2)nc1C=Nc1ccccn1,i
Cc1cc(C)c(S(=O)(=O)Nc2ccc(Cl)cn2)cc1C,i
O=[N+]([O-])c1ccc(-c2cn3ccsc3n2)cc1,i
CCC1(c2ccc3cc(OC)ccc3c2)SC(NC(C)=O)=NN1C(C)=O (stereo not given),i
CC(=O)N1c2c(cc(Br)cc2S(=O)(=O)NCCN2CCC(C)CC2)CC1C (stereo not given),i
COc1cc(-c2nnc3n2C(C)(C)Cc2ccccc2-3)cc(OC)c1OC,i
COc1ccc(N=Cc2c(Nc3ccccc3)nc3c(C)cccn3c2=O)cc1,i
COc1ccccc1CN1CCC(CN(CC(C)C)C(=O)c2csc(C(C)=O)c2)CC1,i
O=C(NCCCN1CCOCC1)c1cnc(N2CCN(c3ccccn3)CC2)c2ccccc12,i
CSCCC(C)N1CCC(Oc2ccc(C(=O)NC3CCCC3)cc2Cl)CC1 (stereo not given),i
Clc1ccccc1C1CCN(Cc2nc(-c3cnccn3)no2)C1 (stereo not given),i
COc1ccc2c(c1)CCc1c(C(=O)N3C(C)CCCC3C)noc1-2 (stereo not given),i
O=C(Cn1c2ccccc2c(=O)c2ccccc21)Nc1ccccc1F,i
Cc1cccc(N2CCN(Cc3cc4c(cc3[N+](=O)[O-])OCO4)CC2)c1C,37%*
O=C(O)c1[nH]c2ccc(Cl)cc2c1CC(=O)N1CCCCCC1,i
Fc1ccc2c(c1)Sc1ccccc1N2,36%*
Cc1ccc(S(=O)(=O)N=C(Nc2ccccn2)c2ccccc2)cc1,i
Cc1nc2c(N)c(Cl)c(Cl)c(N)c2[nH]1,i
Cc1nn(C)c(C)c1CCC(=O)NCc1noc(-c2c(F)cccc2F)n1,i
COc1ccc([N+](=O)[O-])cc1NC(=O)COc1ccc(C)cc1Br,i
CC1=CCC(c2nnco2)C(c2ccc([N+](=O)[O-])cc2)C1 (stereo not given),i
COc1ccc(/C=C2\SC(N3CCCCC3)=NC2=O)cc1OC,i
Cc1ccc(C(=O)Nc2ccc(S(=O)(=O)Nc3ncccn3)cc2)o1,i
COc1ccc2oc(=Nc3ccc(C(C)=O)cc3)c(C(N)=O)cc2c1,40%*
CC[C@H]1CN(C(=O)c2ccc(C)cc2C)CC[C@@]1(C)O,31%*
CC(=O)Sc1nc(O)c(C=C2C=c3ccc(C)cc3=NC2=O)[nH]1,31%*

# Screening data deposited in PubChem by Paczesny and Yang Labs, IUPUI and University of Michigan.
